FadD28 binding: inhibitors of Mycobacterium tuberculosis FadD28 bisubstrate binding. FadD28 bisubstrate probe binding, fluorescence polarization. 360,000 tested, 0.22% active. inhibition, % at 12.5 µM; in the data active = inhibition above about 8.5%, passing the limit was not always enough
FBA Mtb inh: inhibits M. tuberculosis FBA enzyme | inhibition, % at 1 µM | 360,000 tested, 2.3% active | P9WQA3 | AID 588726 | purified M. tuberculosis FBA, fluorescence read-out; in the data active = inhibition above about 27%;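 note: 0% = vehicle and 100% = reference inhibitor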
Target sequence (P9WQA3 whole entry, looked up): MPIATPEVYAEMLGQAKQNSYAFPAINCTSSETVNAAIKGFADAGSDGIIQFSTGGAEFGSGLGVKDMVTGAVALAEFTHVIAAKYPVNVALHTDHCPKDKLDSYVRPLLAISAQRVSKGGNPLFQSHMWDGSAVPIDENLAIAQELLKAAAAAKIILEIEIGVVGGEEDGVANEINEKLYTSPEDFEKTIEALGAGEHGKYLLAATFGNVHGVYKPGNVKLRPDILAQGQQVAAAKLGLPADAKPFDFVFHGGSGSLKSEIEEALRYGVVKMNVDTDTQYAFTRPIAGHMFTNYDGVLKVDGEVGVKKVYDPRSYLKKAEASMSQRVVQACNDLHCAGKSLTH
GDH-TPI counter: inhibits GDH-TPI coupling enzymes, artifact for Mtb FBA screen | GDH-TPI coupled enzyme counterscreen, NADH absorbance | inhibition, % at 4.8 µM | 360,000 tested, 1.2% active; in the data active = inhibition above about 30%;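 note: 0% = DMSO wells and 100% = wells lacking the enzyme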
Mtb hypoxia inh: Mtb hypoxia fluorescent reporter inhibition; 300,000 tested, 0.1% active; fluorescence inhibition, % (no concentration beside the values); M. tuberculosis hypoxia-regulated fluorescent reporter, fluorescence; in the data active = fluorescence inhibition mostly above about 23%, no sharp cut-off; inactive = mostly below about 17%
Mtb BioA inh: inhibitors of Mycobacterium tuberculosis BioA enzyme | purified M. tuberculosis BioA enzyme, plate reader | inhibition, % at 9.99 µM | 360,000 tested, 0.096% active | AID 602481; in the data active = inhibition above about 40%
Numbers without * were called inactive; / = no result given; + = active, no number. Most compounds without a hit are left out; they make up all but 2.9% or so of the library.

SMILES	FadD28 binding	FBA Mtb inh	GDH-TPI counter	Mtb hypoxia inh	Mtb BioA inh
C[C@@H]1CN([C@@H](C)CO)C(=O)Cc2cc(NC(=O)NC3CCCCC3)ccc2O[C@H]1CN(C)Cc1ccncc1	/	/	/	/	1
C[C@@H]1CCCCO[C@@H](CN(C)S(C)(=O)=O)[C@H](C)CN([C@@H](C)CO)C(=O)c2cc(NC(=O)C3CCCCC3)ccc2O1	/	/	/	/	0
COc1ccc(C2=NN(C(=O)c3ccccc3)C(c3ccc(OC)c(OC)c3)C2)c(OC(C)=O)c1 (stereo not given)	0	0	9	/	4
Cn1c(N)c(N=O)c(=O)n(C)c1=S	-1	-2	43*	5	1
O=c1cc(CSc2nnnn2-c2ccccc2)[nH]c2[nH]n(-c3ccccc3)c(=O)c12	8.9*	1	18	/	1
COC(=O)C1=C(c2cc3ccccc3o2)CC2CCC1N2C(=O)NCc1ccc(F)cc1 (stereo not given)	/	/	/	2	/
Cc1cc(O)c2c(C)c(CC(=O)N3CCN(C(=O)C4COc5ccccc5O4)CC3)c(=O)oc2c1 (stereo not given)	-2	-1	19	-7	0
CCCC(=O)Nc1ccc2c(c1)OC[C@@H](C)N(C(=O)c1ccccn1)C[C@@H](C)[C@H](OC)CN(C)C2=O	/	/	/	/	-3
Cc1ccc(CNC(=O)c2cc3c(=O)n4ccccc4nc3n(CC3CCCO3)c2=N)cc1 (stereo not given)	-3	+	3	9	/
CCCCOc1ccc(/C=N/NC(=S)Nc2cc(C)ccc2C)cc1	0	2	40*	/	0
N#Cc1nc(-c2cccc3ccccc23)oc1N1CCCCC1	-1	4	11	1	-1
O=C(N/N=C/C=C/c1ccccc1)c1cccc(Br)c1	-2	-6	65*	/	-1
Cc1ccc2cc(C)c(SCC(=O)NCc3ccco3)nc2c1	-1	1	-1	8	-2
Clc1cccc(-c2ccc(/C=N/n3cnnc3)o2)c1	-9	0	50*	/	0
CCOc1ccc(C=NNc2ccc(S(=O)(=O)Nc3ccccc3C(=O)O)cc2[N+](=O)[O-])cc1	5	2	14	14	-3
Cc1cc(C)nc(NC(=O)/C=C/c2ccc3c(c2)OCO3)c1	2	13	40*	/	-1
CC(C)CN(C(=O)c1ccc(-n2cncn2)c([N+](=O)[O-])c1)C1CCS(=O)(=O)C1 (stereo not given)	22*	1	2	6	-1
CCN(CC)c1ccc(C=Nc2ccccc2C)c(O)c1	-4	2	37*	-2	-1
O=C(Nc1ccc(S(=O)(=O)NC2=NCCCCC2)cc1)c1ccc([N+](=O)[O-])s1	-1	-2	12	17	12
COc1ccc(Oc2ccc(N/C=C/C(=O)C(C)(C)C)cc2)cc1	-2	1	1	-3	/
O=C(/C=C/c1ccco1)Nc1ccc2c(c1)OCO2	-3	-6	33*	-12	/
Cc1ccc(-c2nn(-c3ccccc3)cc2C(=O)O)o1	/	/	/	17	/
CC1CCN(C2(O)C(=O)Nc3ccc([N+](=O)[O-])cc32)CC1 (stereo not given)	-1	0	32*	/	2
CCCNC(=O)N1[C@H](C#N)[C@H](c2ccc(-c3cccc(OC)c3)cc2)[C@@H]1CO	/	/	/	/	-1
NC(=O)N=Nc1c(O)[nH]c2ccc([N+](=O)[O-])cc12	0	-3	31*	-9	-1
SMILES	FadD28 binding	FBA Mtb inh	GDH-TPI counter	Mtb hypoxia inh	Mtb BioA inh
CCC(=O)N1C[C@H](O)COC[C@H]2O[C@@H](CC(=O)N3CCCCC3)CC[C@@H]21	/	/	/	/	0
CCCn1c(C)cc(/C=C(\C#N)C(=O)O)c1C	0	2	31*	13	-1
CC(=NNC(=O)c1cccc(NN=C(C)c2ccc([N+](=O)[O-])cc2)c1)c1ccc([N+](=O)[O-])cc1	/	/	/	12	/
CCCCn1nc2cc(C(=O)NCC3CCCO3)ccc2c1OCC (stereo not given)	/	/	/	5	/
O=C(N/N=C/C=C/c1ccco1)/C(=C/c1ccccc1)NC(=O)c1ccccc1	-4	0	37*	/	/
O=[N+]([O-])c1ccc(-c2ccc(C=Nn3cnnc3)o2)c(Br)c1	/	/	/	-2	/
C[C@H]1CN([C@@H](C)CO)C(=O)Cc2cc(NC(=O)Cc3cn(C)c4ccccc34)ccc2O[C@@H]1CN(C)CC1CC1	/	/	/	/	3
O=C(N/N=C/c1c[nH]c2ccccc12)c1cc(Cl)ccc1O	16*	17	29	/	-6
c1ccc2c(Nc3nnc(-c4ccncc4)s3)cccc2c1	-1	0	38*	-1	-4
CCOc1cc(C(=O)N/N=C/C(Br)=C/c2ccccc2)cc(OCC)c1OCC	-3	-3	32*	/	/
COc1cccc(C#Cc2ccc3c(c2)O[C@@H](CN(C)C(=O)c2ccccn2)[C@H](C)CN([C@H](C)CO)S3(=O)=O)c1	/	/	/	/	-3
Cc1ccc(/C=C/C(=O)Nc2nnc(C)s2)o1	1	2	32*	5	/
O=C(Cc1cc(=O)oc2cc(O)ccc12)NCC1CCC(C(=O)O)CC1 (stereo not given)	-4	+	10	1	-3
CCN=c1scc(-c2ccc(F)cc2)n1N=Cc1ccccn1	/	/	/	6	/
O=C(/C=C/c1ccco1)NCc1ccc2c(c1)OCO2	-4	-8	6	10	-1
CCOc1cc(/C=C2/SC(=O)N(CC(=O)N3CCc4ccccc4C3)C2=O)ccc1OCC(=O)O	-5	-2	34*	/	5
COc1cccc(C(=O)OCC(=O)NC(=O)NC2CCCC2)c1O	12*	8	-2	13	/
Cc1ccc(Cn2c(C(C)Nc3nc(-c4ccc(Cl)c([N+](=O)[O-])c4)cs3)nc3cc(C(F)(F)F)ccc32)cc1 (stereo not given)	-4	-2	10	-1	-2
C[C@@H]1CN([C@@H](C)CO)C(=O)c2cccc(NC(=O)NC3CCCCC3)c2O[C@H]1CN(C)Cc1ccc(C(=O)O)cc1	/	/	/	/	-4
COc1ccc(-c2c(-c3cc(OC)cc(OC)c3)n(C)c3ccc(-c4cc(F)cc(OC)c4)cc23)cc1	-1	6	12	18	0
O=C1c2ccccc2C(=O)c2c1cccc2N1CCCC1	2	-2	14	7	0
Cc1ccccc1C(=O)N/N=C/c1ccc(Sc2ccccn2)o1	-2	1	26	/	/
Nc1nn(-c2ccccc2)c(N)c1N=Nc1ccccc1	1	-1	34*	1	10
COc1cc(C(=O)C(=O)c2ccc(OC)c(OC)c2)ccc1O	-4	-6	32*	5	/
Cc1cc(=O)[nH]c(N/N=C/c2ccc(-c3ccc(F)cc3)o2)n1	0	0	37*	/	-1
SMILES	FadD28 binding	FBA Mtb inh	GDH-TPI counter	Mtb hypoxia inh	Mtb BioA inh
O=C(NN=Cc1ccc(N(CCCl)CCCl)cc1Cl)c1cccnc1	-2	8	72*	/	/
CNC[C@H]1Oc2ncc(-c3ccc(C)cc3)cc2C(=O)N([C@H](C)CO)C[C@H]1C	/	/	/	/	-4
CC(=O)N=c1c(C#N)cc2c(=O)n3cccc(C)c3nc2n1CCCOC(C)C	-3	+	5	7	-2
COc1ccc(C2C3=C(CCCC3=O)N(CC(=O)O)C3=C2C(=O)CCC3)cc1Br	-2	135*	7	/	1
COCC(=O)N1CCCCN2[C@@H](CO)[C@H](c3ccc(-c4cccc(C)c4)cc3)[C@@H]2C1	/	/	/	/	-1
O=C(Cc1ccccn1)N[C@H]1C=C[C@H](CC(=O)N2CCCCC2)O[C@@H]1CO	/	/	/	/	1
O=C(O)c1cc(OCc2ccccc2)cc(OCc2ccccc2)c1	1	3	4	-4	3
COC(=O)c1ccc(Nc2nnc(-c3ccc(C)c(S(=O)(=O)NCC4CCCO4)c3)c3ccccc23)cc1 (stereo not given)	-1	0	23	/	0

Screening results: PubChem BioAssay, several laboratories
